An excerpt weighted towards active compounds, which were near 21% of everything screened.
ELG1 DNA repair: ELG1-dependent DNA repair inhibition. HEK293T ELG1-luciferase reporter, luminescence, 16 h; DNA damage induced by 5-fluorouridine. Potency, µM (doses to about 46.1 µM), usual class: inhibitors. actives 2.3% (n = 330,000). AID 504467; further: nearly all actives have a fitted effect of over 55% in size
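In this reporter screen, reduction of luminescence relative to DMSO vehicle indicated activity. Compounds and 5-fluorouridine were added together to 2,000 cells per well, incubated for 16 hr at 37 °C, then developed with ONE-Glo.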
IL-1B inflam inh: inflammasome signaling inhibition, IL-1 beta readout; THP-1 LPS/ATP IL-1B secretion, AlphaLISA, 16 h; active compounds read low; activity change, % at 57.5 µM; actives 4.7% (n = 360,000); AID 743279; in the data active means activity change below about -50%; inconclusive means mostly about -30% to -49%
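THP-1 cells pretreated 1 hr with compounds (up to 57.5 uM final), then stimulated with LPS (250 ng/mL final) plus ATP (1.25 mM final); secreted IL-1B measured by AlphaLISA after 16 hr, decreased signal indicating inhibition.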
TDP1 cell noCPT: qHTS for Inhibitors of human tyrosyl-DNA phosphodiesterase 1 (TDP1): qHTS in cells in absence of CPT; Potency, µM (titrated, usually from 46.2 µM), hits mostly inhibitors; DT40 Tdp1-/- hTDP1 cells, no CPT, ATP luminescence, 48 h; actives 15% (n = 420,000); further: nearly all actives have a fitted effect of over 55% in size
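Camptothecin absent (DMSO only). Human TDP1-complemented DT40 knockout cells, 400 cells/well, 37 °C for minimum 48 hr; ATP measured via CellTiter-Glo, 30 min dark incubation, luminescence.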
TDP1 cell CPT: DT40-hTDP1 cell growth loss with CPT | chicken DT40 Tdp1-/-;hTDP1 cells + 20 nM CPT, ATP luminescence, 48 h | Potency, µM (titrated, usually from 46.2 µM), hits mostly inhibitors | actives 12% (n = 420,000); further: nearly all actives have a fitted effect of over 55% in size
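Chicken DT40 Tdp1-/- cells complemented with human TDP1, 400 cells/well, exposed to compounds plus 20 nM camptothecin for at least 48 h at 37 C; viability read as ATP content by CellTiter-Glo luminescence.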
RORg inh: inhibitors of mouse ROR gamma transcriptional activity | Drosophila S2 Gal4-RORgamma UAS-luciferase reporter, 20 h | Potency, µM (highest dose often 53.6 µM), hits mostly inhibitors | actives 5.4% (n = 310,000) | AID 2551; further: nearly all actives have a fitted effect of over 60% in size
Target sequence (P51450 whole entry, looked up, the tested form may be a part): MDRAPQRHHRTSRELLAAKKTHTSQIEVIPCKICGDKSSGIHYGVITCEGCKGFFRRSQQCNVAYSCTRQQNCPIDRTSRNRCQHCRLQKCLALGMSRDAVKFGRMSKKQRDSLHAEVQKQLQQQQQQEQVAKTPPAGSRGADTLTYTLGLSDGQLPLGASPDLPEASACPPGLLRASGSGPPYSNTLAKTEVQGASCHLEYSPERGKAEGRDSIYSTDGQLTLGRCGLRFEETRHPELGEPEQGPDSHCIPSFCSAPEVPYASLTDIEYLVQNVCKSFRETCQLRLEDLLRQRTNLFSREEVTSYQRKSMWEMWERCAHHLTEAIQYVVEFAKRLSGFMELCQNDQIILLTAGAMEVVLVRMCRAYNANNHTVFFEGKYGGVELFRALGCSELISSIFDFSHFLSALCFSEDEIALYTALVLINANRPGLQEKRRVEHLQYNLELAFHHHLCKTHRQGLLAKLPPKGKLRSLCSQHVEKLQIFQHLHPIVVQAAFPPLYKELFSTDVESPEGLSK
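Read-out: Photinus luciferase luminescence; inhibitors lower reporter signal. Insect Schneider cells with Gal4-ROR gamma fusion under metallothionein promoter, UAS reporter; 700 uM final copper sulfate induction, 20 hr, ambient temperature.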
VP16 counter: inhibits Gal4-VP16 luciferase reporter, ROR gamma counter-screen; Potency, µM (highest dose often 53.6 µM), usual class: inhibitors; actives 3.5% (n = 310,000); Drosophila S2 Gal4-VP16 UAS-luciferase, luminescence, 20 h;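 further: Gal4-VP16 expression switched on by copper sulfate through the metallothionein promoter; nearly all actives have a fitted effect of over 50% in size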
Of the large screens only hits and unclear results are named; the others gave an inactive call. Unless noted, the call rests on the fitted dose curve; in most records, active means well fitted curve in the direction sought with a large enough effect; inconclusive means small, poorly fitted or top-dose-only effect, or another doubt; inactive means no such curve, though single readings can be large; an effect the other way counts as inactive or inconclusive.

Cc1cc(N2CCN(c3ccccc3Cl)CC2)n2cc(-c3ccccc3)nc2n1	ELG1 DNA repair inconclusive, IL-1B inflam inh -60, TDP1 cell noCPT inconclusive, TDP1 cell CPT inconclusive, VP16 counter inconclusive
COc1cccc(C2=NOC(C(=O)NCc3cccs3)C2)c1 (configuration not stated)	ELG1 DNA repair inconclusive, TDP1 cell noCPT 15µM, TDP1 cell CPT 21µM
Cc1onc(-c2c(Cl)cccc2Cl)c1C(=O)Nc1nccs1	ELG1 DNA repair 23.1µM, TDP1 cell noCPT inconclusive, TDP1 cell CPT inconclusive, RORg inh 10µM, VP16 counter inconclusive
COc1ccc(NS(=O)(=O)c2ccc3nc(COc4ccc5ccccc5c4)[nH]c3c2)cc1	ELG1 DNA repair 23µM, IL-1B inflam inh -67, TDP1 cell noCPT inconclusive, TDP1 cell CPT 18µM
CC(=O)N1C[C@H]2CON(C)[C@H]2C[C@H]1c1cccc(N2CCOCC2)c1	TDP1 cell noCPT inconclusive (no result: ELG1 DNA repair, RORg inh, VP16 counter)
COc1cccc(CNC(=O)CCn2cccn2)c1	none (no result: ELG1 DNA repair, IL-1B inflam inh, RORg inh, VP16 counter)
COc1ccccc1-c1nc(SCC(=O)c2ccc(Cl)cc2)n[nH]1	none (no result: ELG1 DNA repair, IL-1B inflam inh, RORg inh, VP16 counter)
Cc1ccc(C)c(NC(=O)CN2C(=O)CCc3ccccc32)c1	none (no result: ELG1 DNA repair, IL-1B inflam inh, RORg inh, VP16 counter)
CCCc1nn(-c2ccccc2)c2c1C(c1cccs1)C(C#N)=C(N)O2 (configuration not stated)	ELG1 DNA repair inconclusive, RORg inh 12.6µM
Cn1c(SCC(=O)NCc2ccc3c(c2)OCO3)nc2c(c1=O)SCC2	none
CC(C)(C)OC(=O)N/N=C/c1cc(N=Nc2ccccc2)ccc1O	ELG1 DNA repair inconclusive, TDP1 cell noCPT inconclusive, TDP1 cell CPT inconclusive, RORg inh 4µM, VP16 counter 5.6µM
CC(=O)c1ccc(NC(=S)Nc2cccc(Cl)c2C)cc1	RORg inh 11µM, VP16 counter inconclusive
COCCN1C(=O)CCC1(C)c1nnnn1Cc1ccccc1 (configuration not stated)	none (no result: ELG1 DNA repair, RORg inh, VP16 counter)
CSCC[C@H](NS(=O)(=O)c1ccc(C)cc1)C(=O)N1CCC(C(=O)N[C@H](C(=O)O)c2ccccc2)CC1	none
COc1ccccc1-c1cc(C(=O)N/N=C/C=C/c2ccccc2[N+](=O)[O-])c2ccccc2n1	ELG1 DNA repair 16µM, IL-1B inflam inh -51, TDP1 cell noCPT 21µM, TDP1 cell CPT 18µM, RORg inh 8.9µM, VP16 counter 11µM
CC1(C)Cc2c(sc3c2c(=N)n(Cc2ccco2)c(=O)n3CC(=O)Nc2ccc(Cl)cc2)CO1	ELG1 DNA repair 21µM, IL-1B inflam inh -80, TDP1 cell noCPT inconclusive, TDP1 cell CPT inconclusive
COc1ccc(Oc2ncc3nc(-c4cccs4)c(=O)n(Cc4cccs4)c3n2)cc1	none (no result: ELG1 DNA repair, IL-1B inflam inh)
c1csc(-c2ccn[nH]2)c1	ELG1 DNA repair inconclusive
CC1(c2ccc(OC(F)F)cc2)NC(=O)N(CC(=O)Nc2ccc(OC(F)F)cc2)C1=O (configuration not stated)	TDP1 cell noCPT inconclusive, TDP1 cell CPT inconclusive
COc1ccc(C(=O)OCc2ccccc2C#N)cc1S(=O)(=O)N1CCOCC1	none (no result: ELG1 DNA repair, RORg inh, VP16 counter)
O=c1[nH]c(O)c(/C=C2\C=Nc3ccc(Br)cc32)[nH]1	IL-1B inflam inh inconclusive, RORg inh inconclusive
CCN(CC)C(=O)c1c(NC(=O)c2cccc(C)c2)sc2c1CCC(C)C2 (configuration not stated)	TDP1 cell noCPT 16.4µM, TDP1 cell CPT 23.1µM (no result: ELG1 DNA repair, IL-1B inflam inh, RORg inh, VP16 counter)
CCCc1cc(=O)oc2c3c(c4c(c12)OC(C)(C)C=C4)OC(C)C(C)C3O (configuration not stated)	ELG1 DNA repair inconclusive, IL-1B inflam inh -71, TDP1 cell noCPT 6.5µM, TDP1 cell CPT 8.2µM, VP16 counter inconclusive
CCOc1ccccc1NC(=O)c1cccc(S(=O)(=O)N(Cc2ccccc2)c2ccccc2OC)c1	TDP1 cell noCPT 16µM, TDP1 cell CPT 21µM
CC1(C)CC(CC(=O)Nc2ccc([N+](=O)[O-])cc2)C(=O)O1 (configuration not stated)	none
CN1C[C@@H]2C(c3ccccc3)C3(c4ccccc4)CC2(C3)[C@H]1c1ccccc1 (some centres not stated)	TDP1 cell noCPT inconclusive, TDP1 cell CPT 26µM
COc1ccc(Br)cc1CN(C)CC(=O)NCCc1ccc(S(N)(=O)=O)cc1	ELG1 DNA repair inconclusive, TDP1 cell noCPT inconclusive
CC(=O)N(CCC(Cc1ccccc1)c1ccc2c(c1)OCO2)Cc1ccc(Cl)cc1 (configuration not stated)	ELG1 DNA repair inconclusive, IL-1B inflam inh inconclusive, TDP1 cell noCPT 16.4µM, TDP1 cell CPT inconclusive
Cc1onc(-c2c(F)cccc2Cl)c1C(=O)OCC(=O)NC(c1ccccc1)c1ccccc1	ELG1 DNA repair inconclusive, TDP1 cell noCPT inconclusive, TDP1 cell CPT inconclusive
CCCC(=NC(C)CC)C1=C(O)CC(c2ccccc2)CC1=O (configuration not stated)	IL-1B inflam inh -67, TDP1 cell noCPT inconclusive, TDP1 cell CPT inconclusive
CCN1C(=O)/C(=C/c2ccc(OCc3ccc(C(=O)O)cc3)c(Cl)c2)NC1=S	none
Cc1ccc2onc(CC(=O)O)c2c1	none
COc1ccccc1CNc1nc(NCc2ccccc2OC)c2sccc2n1	IL-1B inflam inh -52, TDP1 cell noCPT 15µM, TDP1 cell CPT 12µM (no result: ELG1 DNA repair, RORg inh, VP16 counter)
COc1cccc(NC(=O)c2ccc(CN3CCc4ccccc4C3)cc2)c1	ELG1 DNA repair inconclusive, IL-1B inflam inh inconclusive, TDP1 cell noCPT inconclusive, TDP1 cell CPT 16µM
C[C@@H]1CN(S(=O)(=O)C(C)(C)C)[C@H](CCO)/C1=C\c1ccccc1	none (no result: ELG1 DNA repair, RORg inh, VP16 counter)
Cc1nn2c(C)c(C(=O)NCc3cccc(Br)c3)cnc2c1-c1ccccc1	TDP1 cell CPT inconclusive (no result: ELG1 DNA repair, IL-1B inflam inh, RORg inh, VP16 counter)
O=C(NCCCN1CCOCC1)c1ccc2c(c1)N(Cc1c(F)cccc1Cl)C(=O)c1ccccc1S2	IL-1B inflam inh -52, TDP1 cell noCPT inconclusive, TDP1 cell CPT inconclusive, RORg inh inconclusive
Cc1cc(C)n(-c2nc3c(c(=O)[nH]c(=O)n3C)n2C(C)C)n1	RORg inh inconclusive
CC1(C)CC(NC(=O)c2ccc(Cl)c(S(=O)(=O)N(Cc3ccccc3)c3ccccc3)c2)CC(C)(C)N1	IL-1B inflam inh -110, TDP1 cell noCPT inconclusive, TDP1 cell CPT inconclusive (no result: RORg inh, VP16 counter)
CC(=O)N1c2c(cc(Br)cc2S(=O)(=O)N2CCN(C(=O)c3ccco3)CC2)CC1C (configuration not stated)	ELG1 DNA repair inconclusive, TDP1 cell noCPT 18µM, TDP1 cell CPT 21µM
Cc1ccc(-c2csc(N3CCN(c4cc5c(cc4Cl)nc(C)n5CCN4CCCCC4)CC3)n2)cc1	TDP1 cell noCPT inconclusive, TDP1 cell CPT inconclusive, RORg inh 11µM, VP16 counter inconclusive
